Results taken from the supplement of paper PMC6411743.
± gives the standard deviation of the averaged measurements. The full data set covers some 5,400 targets. This sample favours those with the largest changes.

Compound: Nc1nc2c(ncn2[C@@H]2O[C@H](COP(=O)(O)OP(=O)(O)OP(=O)(O)O)[C@@H](O)[C@H]2O)c(=O)[nH]1 [guanosine triphosphate]
Assay: NP40-soluble protein abundance relative to vehicle (solubility fold change) (ratio); higher = more soluble protein in presence of GTP
Summary of the method: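 Crude Jurkat lysate, prepared by Dounce homogenisation, was exposed to eight concentrations from 0.1 to 10 mM for 10 min at room temperature and then 3 min at 37 °C. Solubilisation used 0.8% NP40 with benzonase for 60 min at 4 °C, followed by ultracentrifugation and TMT labelling of the supernatant for LC-MS/MS. After vsn normalisation of intensities, each value is the fold change against the detergent-processed vehicle within each replicate, across three independent experiments.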

Sequence of UniProt Q86WQ0 (Q86WQ0 whole entry): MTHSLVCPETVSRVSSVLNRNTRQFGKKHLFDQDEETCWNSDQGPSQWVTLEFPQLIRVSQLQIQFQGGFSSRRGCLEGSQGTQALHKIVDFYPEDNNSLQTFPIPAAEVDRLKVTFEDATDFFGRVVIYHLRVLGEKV
Sequence of UniProt Q13572 (Q13572 whole entry): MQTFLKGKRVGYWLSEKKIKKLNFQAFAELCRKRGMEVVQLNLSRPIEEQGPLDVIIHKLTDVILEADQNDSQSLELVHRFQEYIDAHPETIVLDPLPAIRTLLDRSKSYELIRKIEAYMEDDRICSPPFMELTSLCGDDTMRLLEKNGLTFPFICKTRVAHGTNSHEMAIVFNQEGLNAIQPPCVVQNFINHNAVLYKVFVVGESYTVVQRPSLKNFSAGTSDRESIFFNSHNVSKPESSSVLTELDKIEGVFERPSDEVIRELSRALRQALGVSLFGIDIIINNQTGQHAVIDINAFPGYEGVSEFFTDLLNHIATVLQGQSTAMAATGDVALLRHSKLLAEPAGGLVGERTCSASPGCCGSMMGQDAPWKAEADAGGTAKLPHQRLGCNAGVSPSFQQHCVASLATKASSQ
Sequence of UniProt Q6ZNB6 (Q6ZNB6 whole entry): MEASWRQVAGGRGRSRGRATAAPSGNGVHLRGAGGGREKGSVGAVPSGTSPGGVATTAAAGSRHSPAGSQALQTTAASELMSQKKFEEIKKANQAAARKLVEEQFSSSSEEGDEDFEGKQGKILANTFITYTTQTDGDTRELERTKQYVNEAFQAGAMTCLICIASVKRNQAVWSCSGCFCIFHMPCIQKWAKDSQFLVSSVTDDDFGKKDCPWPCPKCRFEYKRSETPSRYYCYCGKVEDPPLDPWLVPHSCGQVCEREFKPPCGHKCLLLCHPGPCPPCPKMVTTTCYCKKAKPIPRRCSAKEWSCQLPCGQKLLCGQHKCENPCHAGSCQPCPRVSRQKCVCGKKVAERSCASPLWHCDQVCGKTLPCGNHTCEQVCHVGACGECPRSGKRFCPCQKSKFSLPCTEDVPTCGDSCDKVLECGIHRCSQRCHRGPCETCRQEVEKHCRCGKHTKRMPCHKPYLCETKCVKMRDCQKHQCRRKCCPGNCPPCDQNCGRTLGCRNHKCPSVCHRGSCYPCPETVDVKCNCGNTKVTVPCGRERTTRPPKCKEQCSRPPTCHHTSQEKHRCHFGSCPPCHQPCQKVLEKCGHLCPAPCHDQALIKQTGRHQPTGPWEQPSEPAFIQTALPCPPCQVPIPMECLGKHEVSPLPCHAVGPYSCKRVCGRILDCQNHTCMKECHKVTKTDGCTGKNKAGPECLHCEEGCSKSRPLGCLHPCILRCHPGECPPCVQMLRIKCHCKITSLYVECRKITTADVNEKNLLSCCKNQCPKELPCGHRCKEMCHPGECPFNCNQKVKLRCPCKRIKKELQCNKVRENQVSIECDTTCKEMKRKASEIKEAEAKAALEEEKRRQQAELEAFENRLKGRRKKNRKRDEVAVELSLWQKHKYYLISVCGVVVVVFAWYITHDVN
Sequence of UniProt P61962 (P61962 whole entry): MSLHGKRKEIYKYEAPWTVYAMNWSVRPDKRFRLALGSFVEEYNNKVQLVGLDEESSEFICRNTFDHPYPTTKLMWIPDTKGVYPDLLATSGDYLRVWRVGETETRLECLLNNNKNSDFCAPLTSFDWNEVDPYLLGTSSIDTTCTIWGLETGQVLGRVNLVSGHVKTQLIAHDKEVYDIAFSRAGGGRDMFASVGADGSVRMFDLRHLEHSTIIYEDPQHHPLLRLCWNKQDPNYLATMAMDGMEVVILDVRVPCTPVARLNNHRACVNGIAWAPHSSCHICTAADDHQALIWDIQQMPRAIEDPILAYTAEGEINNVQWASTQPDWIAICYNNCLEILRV
Sequence of UniProt Q15024 (Q15024 whole entry): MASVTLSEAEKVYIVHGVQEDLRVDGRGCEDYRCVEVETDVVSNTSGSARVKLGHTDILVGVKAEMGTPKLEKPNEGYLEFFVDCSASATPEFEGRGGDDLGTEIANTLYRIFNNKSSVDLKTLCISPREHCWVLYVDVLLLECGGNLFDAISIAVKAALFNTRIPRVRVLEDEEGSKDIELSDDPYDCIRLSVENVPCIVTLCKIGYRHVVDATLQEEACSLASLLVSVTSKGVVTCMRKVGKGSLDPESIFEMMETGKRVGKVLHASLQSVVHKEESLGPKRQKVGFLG
Sequence of UniProt Q49A26 (Q49A26 whole entry): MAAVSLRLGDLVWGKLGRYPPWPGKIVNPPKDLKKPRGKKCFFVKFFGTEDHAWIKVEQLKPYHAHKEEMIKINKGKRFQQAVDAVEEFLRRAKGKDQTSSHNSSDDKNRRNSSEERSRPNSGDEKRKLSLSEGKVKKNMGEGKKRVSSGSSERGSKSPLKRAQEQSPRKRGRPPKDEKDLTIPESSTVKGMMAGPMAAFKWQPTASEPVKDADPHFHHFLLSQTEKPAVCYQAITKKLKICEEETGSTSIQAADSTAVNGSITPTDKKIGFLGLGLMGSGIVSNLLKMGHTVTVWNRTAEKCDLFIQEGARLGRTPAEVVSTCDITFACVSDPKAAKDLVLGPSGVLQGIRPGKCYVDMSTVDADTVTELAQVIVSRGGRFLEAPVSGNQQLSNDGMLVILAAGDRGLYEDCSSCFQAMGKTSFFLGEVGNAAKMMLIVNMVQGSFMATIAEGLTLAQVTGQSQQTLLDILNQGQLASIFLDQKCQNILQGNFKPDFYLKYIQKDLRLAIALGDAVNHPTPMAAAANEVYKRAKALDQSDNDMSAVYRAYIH
Sequence of UniProt Q6KCM7 (Q6KCM7 whole entry): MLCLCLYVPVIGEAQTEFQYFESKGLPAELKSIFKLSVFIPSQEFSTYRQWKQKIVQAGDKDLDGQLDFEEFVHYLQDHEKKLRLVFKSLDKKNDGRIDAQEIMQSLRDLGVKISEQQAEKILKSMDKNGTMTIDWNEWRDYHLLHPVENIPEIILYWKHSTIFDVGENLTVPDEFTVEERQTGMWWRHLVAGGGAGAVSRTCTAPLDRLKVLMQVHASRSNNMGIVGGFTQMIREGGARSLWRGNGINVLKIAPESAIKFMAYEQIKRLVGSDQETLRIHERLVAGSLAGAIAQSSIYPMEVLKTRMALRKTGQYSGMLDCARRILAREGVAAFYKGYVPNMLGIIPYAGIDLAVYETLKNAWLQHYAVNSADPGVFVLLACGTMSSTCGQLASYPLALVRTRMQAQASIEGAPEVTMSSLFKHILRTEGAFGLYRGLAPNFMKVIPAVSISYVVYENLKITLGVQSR
Sequence of UniProt Q7KZN9 (Q7KZN9 whole entry): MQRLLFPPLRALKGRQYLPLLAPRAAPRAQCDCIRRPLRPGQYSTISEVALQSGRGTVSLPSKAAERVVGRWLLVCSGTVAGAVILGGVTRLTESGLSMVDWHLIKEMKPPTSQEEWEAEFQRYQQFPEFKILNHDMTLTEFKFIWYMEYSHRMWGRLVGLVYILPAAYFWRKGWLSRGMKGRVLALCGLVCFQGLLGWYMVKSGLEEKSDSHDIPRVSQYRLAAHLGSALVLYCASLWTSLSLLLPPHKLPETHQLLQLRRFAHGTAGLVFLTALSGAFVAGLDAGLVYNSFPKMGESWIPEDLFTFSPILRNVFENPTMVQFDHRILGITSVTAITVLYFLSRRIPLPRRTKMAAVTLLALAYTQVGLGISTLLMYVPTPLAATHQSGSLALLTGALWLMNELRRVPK
Sequence of UniProt Q86WR0 (Q86WR0 whole entry): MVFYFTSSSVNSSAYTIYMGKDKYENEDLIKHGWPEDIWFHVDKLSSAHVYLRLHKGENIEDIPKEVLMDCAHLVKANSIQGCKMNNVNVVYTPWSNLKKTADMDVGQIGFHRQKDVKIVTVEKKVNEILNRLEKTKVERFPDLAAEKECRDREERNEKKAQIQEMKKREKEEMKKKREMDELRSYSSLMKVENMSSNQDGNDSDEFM
Sequence of UniProt Q12872 (Q12872 whole entry): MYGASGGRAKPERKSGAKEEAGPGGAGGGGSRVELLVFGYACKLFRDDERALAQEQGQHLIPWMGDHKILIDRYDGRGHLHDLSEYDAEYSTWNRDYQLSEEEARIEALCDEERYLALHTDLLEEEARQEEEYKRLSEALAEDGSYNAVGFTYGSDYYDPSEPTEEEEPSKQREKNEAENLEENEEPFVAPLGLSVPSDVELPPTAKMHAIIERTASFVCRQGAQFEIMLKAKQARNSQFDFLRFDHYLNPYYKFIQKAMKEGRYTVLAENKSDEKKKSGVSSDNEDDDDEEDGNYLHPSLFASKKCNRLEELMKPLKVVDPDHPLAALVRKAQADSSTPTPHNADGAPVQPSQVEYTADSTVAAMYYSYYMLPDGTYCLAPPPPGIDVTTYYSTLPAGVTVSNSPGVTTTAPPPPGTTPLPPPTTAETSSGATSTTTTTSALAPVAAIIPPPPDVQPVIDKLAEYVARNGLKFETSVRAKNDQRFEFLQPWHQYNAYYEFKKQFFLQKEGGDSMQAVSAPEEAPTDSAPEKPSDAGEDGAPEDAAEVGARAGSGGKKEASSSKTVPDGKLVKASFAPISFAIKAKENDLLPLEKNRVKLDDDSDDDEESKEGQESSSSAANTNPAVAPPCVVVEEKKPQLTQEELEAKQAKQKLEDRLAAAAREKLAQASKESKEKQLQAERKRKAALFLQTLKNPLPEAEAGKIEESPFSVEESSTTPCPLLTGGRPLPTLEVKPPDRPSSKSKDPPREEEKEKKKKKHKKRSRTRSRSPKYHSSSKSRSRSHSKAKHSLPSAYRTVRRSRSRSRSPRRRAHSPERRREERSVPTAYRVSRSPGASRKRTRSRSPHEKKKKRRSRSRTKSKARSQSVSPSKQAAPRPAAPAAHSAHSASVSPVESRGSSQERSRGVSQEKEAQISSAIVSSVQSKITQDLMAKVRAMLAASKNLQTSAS
Sequence of UniProt Q53S33 (Q53S33 whole entry): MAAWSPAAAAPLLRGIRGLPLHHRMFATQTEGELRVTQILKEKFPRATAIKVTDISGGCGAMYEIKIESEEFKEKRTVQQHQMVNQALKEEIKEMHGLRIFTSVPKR

Target	NP40-soluble protein abundance (concentration: 0.1mM)	NP40-soluble protein abundance (concentration: 0.5mM)	NP40-soluble protein abundance (concentration: 1mM)	NP40-soluble protein abundance (concentration: 2mM)	NP40-soluble protein abundance (concentration: 4mM)	NP40-soluble protein abundance (concentration: 6mM)	NP40-soluble protein abundance (concentration: 8mM)	NP40-soluble protein abundance (concentration: 10mM)
UniProt Q5K651|C9JKF1	1.04 ± 0.017	1.07 ± 0.021	0.998 ± 0.025	1.01 ± 0.062	0.968 ± 0.083	0.959 ± 0.047	0.985 ± 0.045	0.949 ± 0.088
UniProt Q12872|Q12872-2	0.979 ± 0.031	1.04 ± 0.027	1.17 ± 0.014	1.24 ± 0.024	1.42 ± 0.016	1.52 ± 0.068	1.7 ± 0.13	1.78 ± 0.13
UniProt Q49A26|Q49A26-3|Q49A26-4	1.044 ± 0.0023	1.06 ± 0.036	1.15 ± 0.03	1.27 ± 0.028	1.52 ± 0.16	1.72 ± 0.026	1.97 ± 0.078	2.27 ± 0.094
PSMD2 (UniProt Q13200)	1.03 ± 0.077	1.1 ± 0.11	1.01 ± 0.13	1.08 ± 0.19	1.06 ± 0.17	1.08 ± 0.2	1.04 ± 0.16	1 ± 0.15
CCDC25 (UniProt Q86WR0)	0.954 ± 0.079	0.939 ± 0.057	0.892 ± 0.051	0.842 ± 0.071	0.855 ± 0.1	0.842 ± 0.084	0.876 ± 0.059	0.863 ± 0.068
UniProt Q6KCM7|Q6KCM7-2|Q6KCM7-3|Q6KCM7-4|Q6KCM7-5|Q6KCM7-6	1.12 ± 0.041	1.08 ± 0.034	1.06 ± 0.058	1.04 ± 0.016	1.04 ± 0.066	1.019 ± 0.0034	0.982 ± 0.061	0.989 ± 0.098
UniProt Q6NW34|Q6NW34-2	0.848 ± 0.051	0.888 ± 0.08	0.881 ± 0.074	0.85 ± 0.031	0.839 ± 0.071	0.929 ± 0.032	0.871 ± 0.059	0.93 ± 0.012
UniProt P61962	1.02 ± 0.081	1.08 ± 0.089	0.988 ± 0.07	1.04 ± 0.1	1.02 ± 0.057	1.01 ± 0.092	0.946 ± 0.021	0.964 ± 0.03
UniProt Q7KZN9|Q7KZN9-2	1.07 ± 0.024	1.05 ± 0.11	0.98 ± 0.035	0.961 ± 0.022	0.939 ± 0.052	0.924 ± 0.037	0.907 ± 0.029	0.931 ± 0.042
EXOSC7 (UniProt Q15024)	1.09 ± 0.084	1.01 ± 0.071	1.06 ± 0.086	1.11 ± 0.12	1.26 ± 0.13	1.17 ± 0.12	1.22 ± 0.077	1.18 ± 0.061
UniProt Q86WQ0|Q86WQ0-2	0.973 ± 0.06	0.939 ± 0.017	0.882 ± 0.094	0.9 ± 0.082	0.884 ± 0.14	0.897 ± 0.096	0.849 ± 0.13	0.862 ± 0.099
BOLA3 (UniProt Q53S33)	0.893 ± 0.02	0.843 ± 0.047	0.962 ± 0.065	0.982 ± 0.03	0.953 ± 0.022	0.966 ± 0.061	0.925 ± 0.09	1.01 ± 0.042
ITPK1 (UniProt Q13572)	0.997 ± 0.085	0.965 ± 0.064	0.904 ± 0.095	0.981 ± 0.077	0.981 ± 0.15	0.943 ± 0.18	0.924 ± 0.13	0.953 ± 0.09
NFXL1 (UniProt Q6ZNB6)	1.04 ± 0.079	1.09 ± 0.1	1.05 ± 0.091	1.11 ± 0.067	1.13 ± 0.12	1.16 ± 0.13	1.12 ± 0.12	1.15 ± 0.11
